# Data from PMC11062922 (Nature Chemical Biology, 2023).
# Read-outs that look alike come from different tables or passages of the source.
# How the values were obtained:
# Design in all cases: species or system human, MV4-11 + K-562 + COLO205 + SK-N-BE2 + OVCAR-8
# ADRBK1 = conditions: read-out: apparent Kd, compound concentrations: 100 nM and 1000 nM (sheet 'Samples'), n = 1
# FLT4 = conditions: read-out: apparent Kd; compound concentrations: 100 nM and 1000 nM (sheet 'Samples'), CATDS: 0.144028041300378; n = 1
# MAP4K5 = conditions: read-out: apparent Kd; compound concentrations: 100 nM and 1000 nM (sheet 'Samples'), CATDS: 0.15363433252833; n = 1
# PLK1 = conditions: read-out: apparent Kd; compound concentrations: 100 nM and 1000 nM (sheet 'Samples'), CATDS: 0.58980024549807997; n = 1
# SLK = conditions: read-out: apparent Kd; compound concentrations: 100 nM and 1000 nM (sheet 'Samples'), CATDS: 0.13817903386438299; n = 1
# STK10 = conditions: read-out: apparent Kd; compound concentrations: 100 nM and 1000 nM (sheet 'Samples'), CATDS: 0.15967879525120501; n = 1
# AGK = conditions: read-out: apparent Kd; compound concentrations: 100 nM and 1000 nM (sheet 'Samples'), CATDS: 7.7586701088880605E-2; n = 1
# CSNK1D = conditions: read-out: apparent Kd; compound concentrations: 100 nM and 1000 nM (sheet 'Samples'), CATDS: 0.14002934621816099; n = 1
# CSNK1E = conditions: read-out: apparent Kd; compound concentrations: 100 nM and 1000 nM (sheet 'Samples'), CATDS: 9.5278515441506895E-2; n = 1
# JAK2 = conditions: read-out: apparent Kd, n = 1
# MAPK14 = conditions: read-out: apparent Kd; compound concentrations: 100 nM and 1000 nM (sheet 'Samples'), CATDS: 0.109512285169825; n = 1
# MAPK9 = conditions: read-out: apparent Kd; compound concentrations: 100 nM and 1000 nM (sheet 'Samples'), CATDS: 8.7291809991309394E-2; n = 1
# MAPKAPK2 = conditions: read-out: apparent Kd; compound concentrations: 100 nM and 1000 nM (sheet 'Samples'), CATDS: 8.8585007822458595E-2; n = 1
# PKN3 = conditions: read-out: apparent Kd; compound concentrations: 100 nM and 1000 nM (sheet 'Samples'), CATDS: 8.9898852115076394E-2; n = 1
# PRKD2 = conditions: read-out: apparent Kd; compound concentrations: 100 nM and 1000 nM (sheet 'Samples'), CATDS: 9.5055877721236803E-2; n = 1
# PRKD3 = conditions: read-out: apparent Kd; compound concentrations: 100 nM and 1000 nM (sheet 'Samples'), CATDS: 9.9429548898697998E-2; n = 1
# AKT2 = conditions: read-out: apparent Kd, n = 1
# CDK6 = conditions: read-out: apparent Kd; compound concentrations: 100 nM and 1000 nM (sheet 'Samples'), CATDS: 0.111886140460168; n = 1
# EGFR = conditions: read-out: apparent Kd; compound concentrations: 100 nM and 1000 nM (sheet 'Samples'), CATDS: 0.20286097232099201; n = 1
# MAP2K2 = conditions: read-out: apparent Kd; compound concentrations: 100 nM and 1000 nM (sheet 'Samples'), CATDS: 0.118156666202673; n = 1
# NQO1 = conditions: read-out: apparent Kd, n = 1
# PYGL = conditions: read-out: apparent Kd; compound concentrations: 100 nM and 1000 nM (sheet 'Samples'), CATDS: 0.12425140919606401; n = 1
# RIPK2 = conditions: read-out: apparent Kd; compound concentrations: 100 nM and 1000 nM (sheet 'Samples'), CATDS: 0.17953871866569099; n = 1
# FLT3 = conditions: read-out: apparent Kd; compound concentrations: 100 nM and 1000 nM (sheet 'Samples'), CATDS: 0.87351473919373701; n = 1
# NNT = conditions: read-out: apparent Kd; compound concentrations: 100 nM and 1000 nM (sheet 'Samples'), CATDS: 0.20642475044215899; n = 1
# PDGFRB = conditions: read-out: apparent Kd; compound concentrations: 100 nM and 1000 nM (sheet 'Samples'), CATDS: 0.21575328371949701; n = 1
# PIK3C3 = conditions: read-out: apparent Kd; compound concentrations: 100 nM and 1000 nM (sheet 'Samples'), CATDS: 0.27683551604583601; n = 1
# PIK3CB = conditions: read-out: apparent Kd; compound concentrations: 100 nM and 1000 nM (sheet 'Samples'), CATDS: 0.86026286553543596; n = 1
# AKT1 = conditions: read-out: apparent Kd; compound concentrations:100 nM and 1000 nM (sheet 'Samples'); n = 1
# AKT3 = conditions: read-out: apparent Kd; compound concentrations:100 nM and 1000 nM (sheet 'Samples'); n = 1
# ATM = conditions: read-out: apparent Kd; compound concentrations:100 nM and 1000 nM (sheet 'Samples'); n = 1
# CAMK4 = conditions: read-out: apparent Kd; compound concentrations:100 nM and 1000 nM (sheet 'Samples'); n = 1
# MAP2K1 = conditions: read-out: apparent Kd; compound concentrations:100 nM and 1000 nM (sheet 'Samples'); n = 1
# PRKCD = conditions: read-out: apparent Kd; compound concentrations:100 nM and 1000 nM (sheet 'Samples'); n = 1
# PRKCQ = conditions: read-out: apparent Kd; compound concentrations: 100 nM and 1000 nM (sheet 'Samples'), CATDS: 0.49835750263786499; n = 1
# PRKCZ = conditions: read-out: apparent Kd; compound concentrations:100 nM and 1000 nM (sheet 'Samples'); n = 1
# RIOK2 = conditions: read-out: apparent Kd; compound concentrations:100 nM and 1000 nM (sheet 'Samples'); n = 1
# TTN = conditions: read-out: apparent Kd; compound concentrations:100 nM and 1000 nM (sheet 'Samples'); n = 1
# [1] = compound concentrations:100 nM and 1000 nM (sheet 'Samples')
smiles,measurement,setting,value
COc1cc2ncn(-c3cc(OCc4ccncc4Br)c(C(N)=O)s3)c2cc1OC [GW854278X],potency estimated from few doses,ADRBK1; CATDS: 0.136000830332002,2200 nM
same,potency estimated from few doses,FLT4,1880 nM
same,potency estimated from few doses,MAP4K5,1590 nM
same,potency estimated from few doses,PLK1,135 nM
same,potency estimated from few doses,SLK,2100 nM
same,potency estimated from few doses,STK10,1450 nM
OCCn1c(-c2ccncc2)c(-c2ccc(F)cc2)c2ncccc21 [RO1155798-000],potency estimated from few doses,AGK,2000 nM
same,potency estimated from few doses,CSNK1D,582 nM
same,potency estimated from few doses,CSNK1E,1190 nM
same,potency estimated from few doses,"JAK2; compound concentrations: 100 nM and 1000 nM (sheet 'Samples'), CATDS: 0.169567440751725",432 nM
same,potency estimated from few doses,MAPK14,897 nM
same,potency estimated from few doses,MAPK9,1460 nM
same,potency estimated from few doses,MAPKAPK2,1410 nM
same,potency estimated from few doses,PKN3,1360 nM
same,potency estimated from few doses,PRKD2,1200 nM
same,potency estimated from few doses,PRKD3,1090 nM
Cn1cncc1-c1ccc2ncnc(Nc3ccc(OCc4ccccc4)cc3)c2c1 [GW320571X],potency estimated from few doses,"AKT2; compound concentrations: 100 nM and 1000 nM (sheet 'Samples'), CATDS: 0.134297871058083",1180 nM
same,potency estimated from few doses,CDK6,1880 nM
same,potency estimated from few doses,EGFR,545 nM
same,potency estimated from few doses,MAP2K2,1610 nM
same,potency estimated from few doses,"NQO1; compound concentrations: 100 nM and 1000 nM (sheet 'Samples'), CATDS: 0.17840078958021699",676 nM
same,potency estimated from few doses,PYGL,1420 nM
same,potency estimated from few doses,RIPK2,668 nM
Cc1cccc(Nc2ncc(-c3ccccc3)o2)c1 [GW632046X],potency estimated from few doses,ADRBK1; CATDS: 0.18601551584516901,1420 nM
same,potency estimated from few doses,FLT3,26.1 nM
same,potency estimated from few doses,NNT,1000 nM
same,potency estimated from few doses,PDGFRB,873 nM
Cc1cccc(Cn2ccn3c(=O)cc(N4CCOCC4)nc23)c1 [GSK2297542A],potency estimated from few doses,ADRBK1; CATDS: 0.236668950824271,1590 nM
same,potency estimated from few doses,PIK3C3,886 nM
same,potency estimated from few doses,PIK3CB,48.3 nM
NCC1CCC(CNc2nc(NCc3ccccc3OC(F)(F)F)ncc2[N+](=O)[O-])CC1 (stereo not shown) [BIRZ0518XX],potency estimated from few doses,AKT1,1960 nM
same,potency estimated from few doses,AKT2; [1],1970 nM
same,potency estimated from few doses,AKT3,1210 nM
same,potency estimated from few doses,ATM,249 nM
same,potency estimated from few doses,CAMK4,1110 nM
same,potency estimated from few doses,JAK2; [1],517 nM
same,potency estimated from few doses,MAP2K1,2280 nM
same,potency estimated from few doses,NQO1; [1],1290 nM
same,potency estimated from few doses,PRKCD,648 nM
same,potency estimated from few doses,PRKCQ,40.3 nM
same,potency estimated from few doses,PRKCZ,2020 nM
same,potency estimated from few doses,RIOK2,1910 nM
same,potency estimated from few doses,TTN,1030 nM
